# Experimental data published in ChEMBL document CHEMBL1961873, “Compounds: GSK PKIS; Assays: Nanosyn kinase panel” (2012).
# Assays:
# [1] = target: T1, Inhibitor of nuclear factor kappa-B kinase subunit epsilon (Homo sapiens) (UniProt Q14164); details: at 1 µM;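 also: reported values are averaged percent inhibition figures against human IKKε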
# T1 sequence (whole entry): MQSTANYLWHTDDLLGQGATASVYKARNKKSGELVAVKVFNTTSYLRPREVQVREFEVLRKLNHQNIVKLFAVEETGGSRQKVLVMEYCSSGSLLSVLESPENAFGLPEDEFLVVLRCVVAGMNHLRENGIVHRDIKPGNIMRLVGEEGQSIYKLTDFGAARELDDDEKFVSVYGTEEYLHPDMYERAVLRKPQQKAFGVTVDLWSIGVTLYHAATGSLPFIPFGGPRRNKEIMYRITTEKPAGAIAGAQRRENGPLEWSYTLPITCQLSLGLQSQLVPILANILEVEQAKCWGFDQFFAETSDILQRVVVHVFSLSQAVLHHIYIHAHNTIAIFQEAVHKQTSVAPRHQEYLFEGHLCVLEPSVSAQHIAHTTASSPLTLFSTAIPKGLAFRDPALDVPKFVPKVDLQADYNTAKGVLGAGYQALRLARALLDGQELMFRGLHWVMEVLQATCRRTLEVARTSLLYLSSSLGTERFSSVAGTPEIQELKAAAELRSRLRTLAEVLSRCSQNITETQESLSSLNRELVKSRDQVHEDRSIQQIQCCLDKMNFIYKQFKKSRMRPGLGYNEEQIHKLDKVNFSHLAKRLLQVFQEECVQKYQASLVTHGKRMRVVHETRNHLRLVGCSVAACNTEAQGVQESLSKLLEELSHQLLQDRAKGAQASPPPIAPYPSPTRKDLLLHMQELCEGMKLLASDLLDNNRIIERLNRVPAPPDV
# [2] = target: T2, Serine/threonine-protein kinase Nek1 (Homo sapiens) (UniProt Q96PY6); details: at 0.1 µM
# T2 sequence (whole entry): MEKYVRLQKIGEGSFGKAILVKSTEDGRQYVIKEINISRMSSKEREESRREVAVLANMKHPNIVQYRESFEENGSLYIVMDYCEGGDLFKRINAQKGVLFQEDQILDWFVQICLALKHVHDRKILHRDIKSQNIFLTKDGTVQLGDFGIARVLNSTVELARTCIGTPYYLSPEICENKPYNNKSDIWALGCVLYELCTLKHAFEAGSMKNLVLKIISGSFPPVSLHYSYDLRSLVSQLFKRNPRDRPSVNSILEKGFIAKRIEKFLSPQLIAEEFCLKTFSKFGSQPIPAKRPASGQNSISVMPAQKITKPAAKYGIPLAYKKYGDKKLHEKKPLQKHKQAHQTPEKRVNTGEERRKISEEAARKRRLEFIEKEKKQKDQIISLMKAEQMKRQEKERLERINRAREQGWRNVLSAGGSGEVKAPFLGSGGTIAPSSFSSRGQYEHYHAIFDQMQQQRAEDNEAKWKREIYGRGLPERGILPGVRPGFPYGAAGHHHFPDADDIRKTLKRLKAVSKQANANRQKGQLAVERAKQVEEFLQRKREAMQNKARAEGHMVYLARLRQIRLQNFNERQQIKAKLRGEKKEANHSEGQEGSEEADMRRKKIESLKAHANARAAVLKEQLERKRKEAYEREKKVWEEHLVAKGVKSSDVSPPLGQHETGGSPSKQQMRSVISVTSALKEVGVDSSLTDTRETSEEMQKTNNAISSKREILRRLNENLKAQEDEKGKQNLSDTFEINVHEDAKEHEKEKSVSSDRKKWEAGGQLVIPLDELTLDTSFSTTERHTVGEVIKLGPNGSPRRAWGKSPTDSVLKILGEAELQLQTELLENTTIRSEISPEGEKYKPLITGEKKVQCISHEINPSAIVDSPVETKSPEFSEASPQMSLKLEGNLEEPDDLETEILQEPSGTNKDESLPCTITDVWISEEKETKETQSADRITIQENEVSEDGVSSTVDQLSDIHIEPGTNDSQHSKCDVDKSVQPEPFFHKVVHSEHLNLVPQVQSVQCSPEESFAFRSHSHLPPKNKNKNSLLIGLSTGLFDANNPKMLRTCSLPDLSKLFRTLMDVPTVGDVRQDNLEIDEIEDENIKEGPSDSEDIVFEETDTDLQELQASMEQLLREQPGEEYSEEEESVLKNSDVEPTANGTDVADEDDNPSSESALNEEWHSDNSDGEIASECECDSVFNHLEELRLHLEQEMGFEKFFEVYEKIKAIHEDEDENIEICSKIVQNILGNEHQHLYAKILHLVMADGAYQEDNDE
# [3] = target: T2, Serine/threonine-protein kinase Nek1 (Homo sapiens); details: at 1 µM
# [4] = target: T3, Serine/threonine-protein kinase Nek2 (Homo sapiens) (UniProt P51955); details: at 0.1 µM
# T3 sequence (whole entry): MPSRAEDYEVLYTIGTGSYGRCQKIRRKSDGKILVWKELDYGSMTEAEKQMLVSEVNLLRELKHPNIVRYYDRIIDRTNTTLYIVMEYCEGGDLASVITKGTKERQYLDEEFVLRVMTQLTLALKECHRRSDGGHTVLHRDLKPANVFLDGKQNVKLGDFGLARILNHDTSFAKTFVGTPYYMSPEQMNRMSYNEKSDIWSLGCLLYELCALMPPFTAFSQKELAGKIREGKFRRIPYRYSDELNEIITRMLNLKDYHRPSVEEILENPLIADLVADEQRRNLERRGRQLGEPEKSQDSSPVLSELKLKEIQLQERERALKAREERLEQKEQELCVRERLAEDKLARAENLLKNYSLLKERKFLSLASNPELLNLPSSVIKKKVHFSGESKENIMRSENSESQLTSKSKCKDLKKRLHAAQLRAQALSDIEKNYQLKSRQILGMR
# [5] = target: T3, Serine/threonine-protein kinase Nek2 (Homo sapiens); details: at 1 µM
# [6] = target: Serine/threonine-protein kinase Nek6 (Homo sapiens) (UniProt Q9HC98); details: at 0.1 µM
# Chain of Serine/threonine-protein kinase Nek6 (Homo sapiens) (Q9HC98 whole entry): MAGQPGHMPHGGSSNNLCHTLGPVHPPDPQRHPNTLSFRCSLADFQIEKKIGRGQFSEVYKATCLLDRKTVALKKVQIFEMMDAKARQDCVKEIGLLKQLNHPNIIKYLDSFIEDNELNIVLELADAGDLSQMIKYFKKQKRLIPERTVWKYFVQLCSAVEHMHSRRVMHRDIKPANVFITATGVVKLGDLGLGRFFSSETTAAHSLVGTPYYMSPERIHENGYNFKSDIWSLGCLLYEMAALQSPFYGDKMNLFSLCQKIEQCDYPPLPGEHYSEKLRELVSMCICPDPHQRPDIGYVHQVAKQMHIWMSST
# [7] = target: Serine/threonine-protein kinase Nek6 (Homo sapiens) (UniProt Q9HC98); details: at 1 µM
# [8] = target: Serine/threonine-protein kinase Nek7 (Homo sapiens) (UniProt Q8TDX7); details: at 0.1 µM
# Chain of Serine/threonine-protein kinase Nek7 (Homo sapiens) (Q8TDX7 whole entry, looked up): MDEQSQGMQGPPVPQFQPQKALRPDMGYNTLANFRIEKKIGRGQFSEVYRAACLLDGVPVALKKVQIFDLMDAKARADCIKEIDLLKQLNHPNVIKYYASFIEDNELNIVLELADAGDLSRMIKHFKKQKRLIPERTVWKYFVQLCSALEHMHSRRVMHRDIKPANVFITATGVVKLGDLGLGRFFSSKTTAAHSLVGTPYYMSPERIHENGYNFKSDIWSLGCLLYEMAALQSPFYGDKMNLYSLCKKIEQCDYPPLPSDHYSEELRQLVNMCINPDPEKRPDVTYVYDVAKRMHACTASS
# [9] = target: Serine/threonine-protein kinase Nek7 (Homo sapiens) (UniProt Q8TDX7); details: at 1 µM
# [10] = target: T4, Serine/threonine-protein kinase Nek9 (Homo sapiens) (UniProt Q8TD19); details: at 0.1 µM
# T4 sequence (whole entry): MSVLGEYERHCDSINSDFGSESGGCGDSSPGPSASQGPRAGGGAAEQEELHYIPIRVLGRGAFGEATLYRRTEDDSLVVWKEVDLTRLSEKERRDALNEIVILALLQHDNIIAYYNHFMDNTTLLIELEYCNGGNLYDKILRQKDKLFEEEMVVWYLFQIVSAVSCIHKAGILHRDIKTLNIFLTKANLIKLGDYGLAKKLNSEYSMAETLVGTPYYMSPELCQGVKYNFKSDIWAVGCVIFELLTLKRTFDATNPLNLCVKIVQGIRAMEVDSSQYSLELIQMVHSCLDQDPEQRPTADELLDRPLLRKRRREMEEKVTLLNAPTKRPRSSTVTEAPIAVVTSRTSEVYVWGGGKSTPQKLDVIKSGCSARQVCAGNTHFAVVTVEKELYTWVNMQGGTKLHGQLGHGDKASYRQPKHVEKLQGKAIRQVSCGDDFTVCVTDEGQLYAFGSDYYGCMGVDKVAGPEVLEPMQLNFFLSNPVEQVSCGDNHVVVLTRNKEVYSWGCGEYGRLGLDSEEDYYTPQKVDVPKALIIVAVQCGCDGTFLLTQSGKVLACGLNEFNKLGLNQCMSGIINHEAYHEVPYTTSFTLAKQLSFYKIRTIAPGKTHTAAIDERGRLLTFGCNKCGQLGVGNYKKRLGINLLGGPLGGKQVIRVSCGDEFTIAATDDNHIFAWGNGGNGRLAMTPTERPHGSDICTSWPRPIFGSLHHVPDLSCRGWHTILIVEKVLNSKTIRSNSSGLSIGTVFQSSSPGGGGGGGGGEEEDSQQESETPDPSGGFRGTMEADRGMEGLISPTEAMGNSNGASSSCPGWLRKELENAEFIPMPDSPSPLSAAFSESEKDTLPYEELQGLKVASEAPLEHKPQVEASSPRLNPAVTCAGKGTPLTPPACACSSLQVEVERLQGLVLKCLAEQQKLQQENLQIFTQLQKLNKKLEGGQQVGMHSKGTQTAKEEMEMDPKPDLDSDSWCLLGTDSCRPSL
# [11] = target: T4, Serine/threonine-protein kinase Nek9 (Homo sapiens); details: at 1 µM
# [12] = target: Serine/threonine-protein kinase PLK1 (Homo sapiens) (UniProt P53350); details: at 0.1 µM
# Chain of Serine/threonine-protein kinase PLK1 (Homo sapiens) (P53350 whole entry): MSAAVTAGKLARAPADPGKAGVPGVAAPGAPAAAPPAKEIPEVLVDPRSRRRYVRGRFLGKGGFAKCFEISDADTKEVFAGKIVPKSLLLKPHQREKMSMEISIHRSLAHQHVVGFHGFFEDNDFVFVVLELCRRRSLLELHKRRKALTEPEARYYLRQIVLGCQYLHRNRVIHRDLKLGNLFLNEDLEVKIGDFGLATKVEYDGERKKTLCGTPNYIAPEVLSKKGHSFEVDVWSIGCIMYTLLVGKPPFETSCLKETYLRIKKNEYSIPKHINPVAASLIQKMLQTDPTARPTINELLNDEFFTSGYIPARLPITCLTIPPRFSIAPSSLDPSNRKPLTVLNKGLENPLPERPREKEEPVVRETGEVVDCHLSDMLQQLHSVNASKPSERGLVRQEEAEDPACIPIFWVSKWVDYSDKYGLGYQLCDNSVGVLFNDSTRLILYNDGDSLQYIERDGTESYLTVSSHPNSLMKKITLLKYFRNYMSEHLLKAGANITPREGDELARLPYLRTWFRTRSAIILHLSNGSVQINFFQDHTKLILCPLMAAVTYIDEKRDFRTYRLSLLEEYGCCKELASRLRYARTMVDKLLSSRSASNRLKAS
# [13] = target: Serine/threonine-protein kinase PLK1 (Homo sapiens) (UniProt P53350); details: at 1 µM
# [14] = target: T5, Dual specificity protein kinase TTK (Homo sapiens) (UniProt P33981); details: at 0.1 µM
# T5 sequence (whole entry): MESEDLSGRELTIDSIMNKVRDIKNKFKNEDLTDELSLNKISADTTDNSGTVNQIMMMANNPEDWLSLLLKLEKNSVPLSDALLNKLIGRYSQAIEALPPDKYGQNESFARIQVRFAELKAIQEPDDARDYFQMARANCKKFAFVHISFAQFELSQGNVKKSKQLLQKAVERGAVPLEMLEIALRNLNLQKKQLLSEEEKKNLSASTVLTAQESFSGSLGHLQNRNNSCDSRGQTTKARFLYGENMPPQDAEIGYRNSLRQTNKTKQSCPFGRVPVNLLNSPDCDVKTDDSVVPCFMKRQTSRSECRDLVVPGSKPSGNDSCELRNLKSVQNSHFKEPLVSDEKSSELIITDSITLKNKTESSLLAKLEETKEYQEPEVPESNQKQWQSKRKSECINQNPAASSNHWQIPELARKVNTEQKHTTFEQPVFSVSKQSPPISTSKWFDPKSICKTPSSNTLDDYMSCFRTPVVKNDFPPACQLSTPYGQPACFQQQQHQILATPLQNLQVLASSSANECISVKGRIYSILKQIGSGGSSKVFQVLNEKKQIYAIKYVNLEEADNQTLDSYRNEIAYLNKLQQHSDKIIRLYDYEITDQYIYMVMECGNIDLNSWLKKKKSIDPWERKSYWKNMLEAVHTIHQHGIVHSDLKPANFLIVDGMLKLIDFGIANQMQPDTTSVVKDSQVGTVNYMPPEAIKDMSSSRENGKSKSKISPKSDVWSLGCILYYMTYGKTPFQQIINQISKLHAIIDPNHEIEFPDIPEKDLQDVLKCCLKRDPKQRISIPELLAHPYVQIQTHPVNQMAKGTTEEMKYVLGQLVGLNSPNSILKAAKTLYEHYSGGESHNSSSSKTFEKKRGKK
# [15] = test system: T6, Receptor-type tyrosine-protein kinase FLT3 (Homo sapiens), P36888 [D835Y]; details: at 1 µM
# T6 sequence (whole entry): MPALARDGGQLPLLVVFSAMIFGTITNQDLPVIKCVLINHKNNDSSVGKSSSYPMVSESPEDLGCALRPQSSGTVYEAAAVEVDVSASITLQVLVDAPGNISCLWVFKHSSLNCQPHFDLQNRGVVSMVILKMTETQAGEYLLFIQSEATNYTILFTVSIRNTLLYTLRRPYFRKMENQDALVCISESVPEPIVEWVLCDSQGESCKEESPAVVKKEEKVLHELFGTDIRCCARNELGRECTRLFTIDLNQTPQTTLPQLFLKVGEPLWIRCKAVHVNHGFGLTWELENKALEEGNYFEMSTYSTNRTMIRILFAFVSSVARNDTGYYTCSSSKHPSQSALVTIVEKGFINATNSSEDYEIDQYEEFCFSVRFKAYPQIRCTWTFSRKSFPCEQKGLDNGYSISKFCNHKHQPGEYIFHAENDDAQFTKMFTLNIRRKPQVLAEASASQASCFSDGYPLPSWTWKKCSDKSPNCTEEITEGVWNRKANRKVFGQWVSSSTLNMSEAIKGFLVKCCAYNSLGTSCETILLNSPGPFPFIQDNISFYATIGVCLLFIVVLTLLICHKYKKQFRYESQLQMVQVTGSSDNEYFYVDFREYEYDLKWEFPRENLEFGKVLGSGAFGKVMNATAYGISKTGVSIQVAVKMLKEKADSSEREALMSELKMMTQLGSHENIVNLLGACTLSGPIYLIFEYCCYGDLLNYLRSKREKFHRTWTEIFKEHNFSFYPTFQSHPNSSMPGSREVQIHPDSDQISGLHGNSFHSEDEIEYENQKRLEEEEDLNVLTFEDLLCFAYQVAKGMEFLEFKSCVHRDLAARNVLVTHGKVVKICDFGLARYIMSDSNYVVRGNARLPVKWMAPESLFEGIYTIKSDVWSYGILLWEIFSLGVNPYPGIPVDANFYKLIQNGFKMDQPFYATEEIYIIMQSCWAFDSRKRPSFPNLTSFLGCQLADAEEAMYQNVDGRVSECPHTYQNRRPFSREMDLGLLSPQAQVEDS
# [16] = target: Vascular endothelial growth factor receptor 3 (Homo sapiens) (UniProt P35916); details: at 0.1 µM
# Chain of Vascular endothelial growth factor receptor 3 (Homo sapiens) (P35916 whole entry): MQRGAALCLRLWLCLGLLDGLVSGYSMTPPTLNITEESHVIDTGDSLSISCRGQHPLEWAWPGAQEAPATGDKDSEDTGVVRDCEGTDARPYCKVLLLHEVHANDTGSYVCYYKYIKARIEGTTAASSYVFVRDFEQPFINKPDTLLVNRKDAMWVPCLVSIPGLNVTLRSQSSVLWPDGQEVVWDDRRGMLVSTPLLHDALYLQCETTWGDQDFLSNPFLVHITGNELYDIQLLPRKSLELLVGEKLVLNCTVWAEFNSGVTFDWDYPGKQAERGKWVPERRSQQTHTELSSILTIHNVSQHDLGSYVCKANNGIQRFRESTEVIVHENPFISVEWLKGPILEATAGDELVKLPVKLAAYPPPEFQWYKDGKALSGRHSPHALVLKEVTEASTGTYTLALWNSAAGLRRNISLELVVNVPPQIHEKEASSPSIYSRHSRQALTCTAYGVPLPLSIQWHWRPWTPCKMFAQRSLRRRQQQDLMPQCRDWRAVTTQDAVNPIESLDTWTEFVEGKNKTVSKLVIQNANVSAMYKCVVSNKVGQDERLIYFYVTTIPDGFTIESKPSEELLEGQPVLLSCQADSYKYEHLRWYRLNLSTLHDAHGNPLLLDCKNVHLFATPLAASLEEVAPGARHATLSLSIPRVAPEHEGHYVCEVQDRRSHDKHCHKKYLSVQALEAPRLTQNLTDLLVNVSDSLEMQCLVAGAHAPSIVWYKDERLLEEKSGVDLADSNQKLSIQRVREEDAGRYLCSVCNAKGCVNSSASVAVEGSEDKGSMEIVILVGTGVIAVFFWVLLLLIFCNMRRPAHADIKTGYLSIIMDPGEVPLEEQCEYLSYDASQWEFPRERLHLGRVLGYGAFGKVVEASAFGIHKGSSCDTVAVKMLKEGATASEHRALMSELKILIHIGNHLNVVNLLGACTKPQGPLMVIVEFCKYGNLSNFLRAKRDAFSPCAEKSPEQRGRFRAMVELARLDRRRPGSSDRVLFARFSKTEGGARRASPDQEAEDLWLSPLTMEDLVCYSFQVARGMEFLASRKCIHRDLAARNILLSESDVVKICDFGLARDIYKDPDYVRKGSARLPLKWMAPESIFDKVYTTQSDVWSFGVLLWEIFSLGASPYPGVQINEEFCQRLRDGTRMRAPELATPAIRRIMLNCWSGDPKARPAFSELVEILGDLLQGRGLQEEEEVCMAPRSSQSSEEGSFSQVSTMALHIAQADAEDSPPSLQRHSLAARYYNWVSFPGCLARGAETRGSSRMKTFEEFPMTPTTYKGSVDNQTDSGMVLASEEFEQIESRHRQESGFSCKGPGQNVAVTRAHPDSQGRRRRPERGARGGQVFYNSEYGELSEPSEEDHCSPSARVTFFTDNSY
# [17] = target: Vascular endothelial growth factor receptor 3 (Homo sapiens) (UniProt P35916); details: at 1 µM
# [18] = target: Macrophage colony-stimulating factor 1 receptor (Homo sapiens) (UniProt P07333); details: at 0.1 µM
# Chain of Macrophage colony-stimulating factor 1 receptor (Homo sapiens) (P07333 whole entry): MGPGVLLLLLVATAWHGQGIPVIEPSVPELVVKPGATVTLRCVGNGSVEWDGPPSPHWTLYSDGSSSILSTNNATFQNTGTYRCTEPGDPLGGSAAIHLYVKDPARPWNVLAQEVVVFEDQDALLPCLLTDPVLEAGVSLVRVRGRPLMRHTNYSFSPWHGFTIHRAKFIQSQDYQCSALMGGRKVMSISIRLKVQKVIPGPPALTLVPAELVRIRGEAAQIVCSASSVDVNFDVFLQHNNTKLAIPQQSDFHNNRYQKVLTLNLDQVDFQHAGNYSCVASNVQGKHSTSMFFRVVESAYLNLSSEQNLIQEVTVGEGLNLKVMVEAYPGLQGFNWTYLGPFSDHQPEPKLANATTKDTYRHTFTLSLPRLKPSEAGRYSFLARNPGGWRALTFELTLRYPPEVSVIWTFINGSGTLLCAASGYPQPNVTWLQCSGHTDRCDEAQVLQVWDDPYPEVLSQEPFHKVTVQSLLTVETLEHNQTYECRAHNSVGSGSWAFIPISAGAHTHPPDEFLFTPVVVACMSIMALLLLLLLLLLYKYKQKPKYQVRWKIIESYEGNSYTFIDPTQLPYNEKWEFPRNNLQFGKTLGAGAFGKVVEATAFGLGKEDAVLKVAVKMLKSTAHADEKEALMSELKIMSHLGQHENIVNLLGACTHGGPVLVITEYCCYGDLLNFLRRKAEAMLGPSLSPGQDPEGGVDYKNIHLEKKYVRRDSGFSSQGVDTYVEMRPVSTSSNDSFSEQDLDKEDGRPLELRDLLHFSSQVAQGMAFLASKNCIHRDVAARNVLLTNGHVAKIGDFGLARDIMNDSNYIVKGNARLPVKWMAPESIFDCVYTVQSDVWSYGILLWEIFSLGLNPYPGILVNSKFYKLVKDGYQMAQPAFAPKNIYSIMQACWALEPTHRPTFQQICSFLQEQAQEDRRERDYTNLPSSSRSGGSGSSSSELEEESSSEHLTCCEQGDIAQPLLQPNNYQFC
# [19] = target: Macrophage colony-stimulating factor 1 receptor (Homo sapiens) (UniProt P07333); details: at 1 µM
# [20] = target: Tyrosine-protein kinase Fyn (Homo sapiens) (UniProt P06241); details: at 0.1 µM
# Chain of Tyrosine-protein kinase Fyn (Homo sapiens) (P06241 2-537 limits assumed): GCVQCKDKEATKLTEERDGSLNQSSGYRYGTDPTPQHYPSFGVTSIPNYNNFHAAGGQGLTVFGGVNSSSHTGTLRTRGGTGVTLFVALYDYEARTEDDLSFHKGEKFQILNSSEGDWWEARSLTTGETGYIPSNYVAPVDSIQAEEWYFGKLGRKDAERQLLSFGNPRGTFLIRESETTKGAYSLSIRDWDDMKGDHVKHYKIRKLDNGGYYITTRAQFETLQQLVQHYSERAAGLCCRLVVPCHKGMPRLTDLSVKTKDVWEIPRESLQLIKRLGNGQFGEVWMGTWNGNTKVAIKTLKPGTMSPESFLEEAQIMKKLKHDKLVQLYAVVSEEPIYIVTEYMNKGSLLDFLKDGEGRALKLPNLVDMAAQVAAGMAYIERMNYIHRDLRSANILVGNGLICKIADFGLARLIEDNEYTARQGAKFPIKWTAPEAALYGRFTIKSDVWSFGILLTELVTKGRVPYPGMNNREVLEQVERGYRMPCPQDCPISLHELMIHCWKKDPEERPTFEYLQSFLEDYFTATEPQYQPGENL
Compound,inhibition [1],inhibition [2],inhibition [3],inhibition [4],inhibition [5],inhibition [6],inhibition [7],inhibition [8],inhibition [9],inhibition [10],inhibition [11],inhibition [12],inhibition [13],inhibition [14],inhibition [15],inhibition [16],inhibition [17],inhibition [18],inhibition [19],inhibition [20]
NS(=O)(=O)c1ccc(Nc2ncc(-c3ccccc3)o2)cc1,5.67%,2.41%,5.75%,4.32%,4.17%,2.71%,1.65%,2.06%,2.65%,3.91%,5.13%,1.46%,3.33%,6.13%,21.6%,3.67%,9.2%,6.69%,32.5%,1.12%
CNC(=O)c1cccc(C#Cc2cncnc2Nc2ccc(OCc3cccc(F)c3)c(Cl)c2)c1,1.01%,-0.52%,-1.06%,0.09%,-0.96%,1.08%,1.68%,0.01%,0.48%,0.64%,4.28%,-0.42%,0.52%,3.66%,0.94%,-2.07%,3.4%,1.48%,7.16%,1.46%
[O-][S+]1CCN(Cc2ccc(-c3ccc4ncnc(Nc5ccc(OCc6cccc(F)c6)c(Cl)c5)c4c3)o2)CC1,7.12%,1.83%,3.84%,6.03%,7.92%,12.5%,1.99%,2.99%,8.43%,12.2%,11.6%,4.06%,4.68%,14.8%,-0.26%,4.68%,7.72%,1.84%,5.71%,1.57%
COc1ccc2c(-c3ccnc(Nc4cccc(OC(F)(F)F)c4)n3)cnn2n1,26.7%,3.61%,6.35%,5.13%,4.77%,3.21%,4.5%,3.37%,4.57%,5.79%,10.2%,3.05%,3.9%,5.81%,15.6%,4.15%,5.87%,7.22%,33.3%,2.72%
